From PubChem BioAssay AID431 (Sanford-Burnham Center for Chemical Genomics, 2006)
Out of some 63,000 compounds screened, about 1,100 (1.7%) were called active. The sample holds actives, similar compounds and a random draw of the others, so the mix is not that of the screen. Potency and affinity values are given separately. A number with no mark means an inactive call.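 Rule for the calls: active = compounds whose percent cytotoxicity in the single-dose primary screen, scaled between solvent and toxic-drug controls, exceeds 50; inactive = the rest.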

Experiment: viability loss of HPDE-C7K cells – cell-based, fluorescence, HTS, primary screen (AID 431);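 note: 0% = DMSO solvent wells and 100% = doxorubicin-treated wells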
Settings: HPDE-C7K KRASV12 cells, Alamar Blue viability, 48 h; at 10 µM; active compounds read high

SMILES | cytotoxicity
CCOc1cccc(-c2nnc3sc(COc4ccc(Cl)cc4)nn23)c1 | 24.5%
CCOC(=O)C1=C(C)OC(N)=C(C#N)C1c1ccc(OC)c(C)c1OC (stereo not drawn) | 2.9%
Cc1ccc(Cn2c(-n3nc(C)cc3C)nc3c2c(=O)[nH]c(=O)n3C)cc1 | 5%
CCCCc1ccc(NC(=O)CSC2=C(C#N)C(c3ccco3)C3=C(CCCC3=O)N2)cc1 (stereo not drawn) | 79.6% (active)
CCc1nnc(NC(=O)c2ccc(S(=O)(=O)N(CCOC)CCOC)cc2)o1 | -0.3%
Cc1ccnc(SCC(=O)Nc2oc(-c3ccccc3)c(-c3ccccc3)c2C#N)n1 | 29.2%
CCOC(=O)N1CCN(C(=O)COc2ccc(S(=O)(=O)NC3CCCCC3)cc2C)CC1 | -6.6%
O=C(O)C1C2CCC(C2)C1C(=O)NCCCn1ccnc1 (stereo not drawn) | -7.9%
Cc1cc(C)nc(SCC(=O)c2ccc(O)cc2O)n1 | -9.3%
NC1=NC2(CCN(Cc3ccccc3)CC2)n2c(nc3ccccc32)N1 | 1%
CCN(CC)C(=O)c1sc(NC(=O)Cc2cccs2)c(C#N)c1C | -10.4%
CC(CC(=O)O)CC1=NS(=O)(=O)c2ccccc2N1 (stereo not drawn) | -8.6%
Cc1ccc(NC(=O)c2ccc(OC(=O)c3ccco3)cc2)cc1 | -14.7%
Cc1cc(Cl)ccc1OCCCC(N)=O | -7%
CC1(C)CC(=O)C2=C(C1)Nc1ccccc1NC2c1ccccn1 (stereo not drawn) | -20%
COc1ccc(CNC(=O)CSc2nc3nc(C)cc(C)n3n2)cc1 | 1.6%
Cc1nc(-c2ccc3c(c2)OCO3)cs1 | -26.4%
COc1cccc(Oc2cncnc2-c2ccc(OC)cc2O)c1 | 21.1%
O=C(Nc1cc(C(F)(F)F)ccc1N1CCOCC1)c1cccnc1 | 2.2%
CC(Oc1ccc(Cl)cc1Cl)C(=O)NCCCn1ccnc1 (stereo not drawn) | 2.8%
CC(=O)Nc1ccc(OC(F)(F)C(F)C(F)(F)F)c(NC(C)=O)c1 (stereo not drawn) | -5.3%
COc1ccccc1-c1cn(S(=O)(=O)c2ccc(F)cc2)nc1N | 2%
CC(=O)N(CCc1ccccc1C)Cc1cc2cc3c(cc2[nH]c1=O)OCO3 | 53.3% (active)
COc1ccc(C2CCCN2C(=O)Nc2ccc(F)cc2)cc1OC (stereo not drawn) | -15.2%

SMILES | cytotoxicity
CCOC(=O)N1CCN(C2=CC(=O)OC23CCCCC3)CC1 | 3.3%
COc1cccc(NC2=NC3(CCCCC3)N=C(N)N2)c1 | -1.1%
CCn1c(=O)cc(OCC(=O)Nc2cc(C)ccn2)c2ccccc21 | -3.3%
CC(/C=C/c1ccccc1)=N/O | -7.4%
Cc1nn2c(N3CCN(C(=O)c4ccco4)CC3)cc(C(C)(C)C)nc2c1-c1ccccc1 | 70.2% (active)
COc1cc2ccccc2cc1C(=O)N1CCN(C)CC1 | -4.6%
COc1cc(C2Nc3cccc4cccc(c34)N2)cc(OC)c1OC(C)=O | 83.6% (active)
Cc1ccccc1-c1nnc(-c2ccc(Br)cc2)o1 | 0.4%
CCOC(=O)C1CCN(c2nc3ccccc3nc2C(C#N)C(=O)OC(C)C)CC1 (stereo not drawn) | 62.8% (active)
COc1ccccc1-c1cc(C(F)(F)F)nc(N2CCCC2)n1 | -16.5%
CCOC(=O)C1=C(C)Nc2nnnn2C1c1cccc(OC)c1OC (stereo not drawn) | -16.1%
CC(=O)Nc1cc(-c2nn3c(C)nnc3s2)ccc1C | 6.7%
Cc1c(C(=O)O)[nH]c2c1C(=O)CC(c1ccccc1)C2 (stereo not drawn) | -8.9%
O=C1CN(C(=O)c2cccs2)c2ccccc2N1 | -12.5%
c1ccc(N(c2ccccc2)c2nc(N3CCCC3)nc(-n3ccnc3)n2)cc1 | 1.4%
Cc1ccc2c(c1)NC(=O)C(CC(=O)NCCN(CC(C)C)CC(C)C)O2 (stereo not drawn) | 15.6%
O=S(=O)(Nc1cccc2cccnc12)c1ccc(S(=O)(=O)N2CCCC2)cc1 | 70.3% (active)
CCOc1ccc(NC(=O)CSc2nnc(C)n2CCCOC)cc1 | -3.5%
CCn1c2ccccc2c2nnc(SCCCn3c(=O)[nH]c4ccccc43)nc21 | 2.7%
CCOc1ccccc1CN(Cc1ccco1)S(=O)(=O)c1ccc(-n2cnnn2)c(OC)c1 | 53.2% (active)
COc1ccc(-n2ncc3c(N4CCN(c5cc(C)ccc5C)CC4)ncnc32)cc1 | 15.6%
COc1cccc(-c2nc(NCC3CCCO3)c3ccccc3n2)c1O (stereo not drawn) | 55.1% (active)
CC1Cn2c(nnc2-c2cccc(Cl)c2)S1 (stereo not drawn) | 3.6%
Cc1nnc2n(Cc3ccccc3)c(=O)c3c4c(sc3n12)CN(Cc1ccccc1)CC4 | 1.6%

SMILES | cytotoxicity
Cc1ccc(NC(=O)CSC2=C(C#N)C(c3ccco3)C3=C(CCCC3=O)N2)cc1 (stereo not drawn) | 2.1%
Cc1cc(C)n(-c2nc(Nc3ccccc3)nc(-n3nc(C)cc3C)n2)n1 | 9.6%
CCOC(=O)c1c(-c2cccs2)csc1NC(=O)CCCC(=O)O | 25.9%
O=C(COc1ccc2ccccc2c1Br)N1CCOCC1 | -30.2%
N#Cc1c(NC(=O)CCN2C(=O)c3ccccc3C2=O)oc(-c2ccccc2)c1-c1ccccc1 | 2.4%
O=C(OCc1nc2ccccc2s1)c1cccc(S(=O)(=O)N2CCOCC2)c1 | 4.7%
COc1ccc(OC)c(NS(=O)(=O)c2ccc(SC)cc2)c1 | 30.3%
COc1ccc(N2CCN(CCCNC(=O)CCCn3c(=O)[nH]c4ccsc4c3=O)CC2)cc1 | 10.4%
N#C/C(Cn1c[n+](NC(=O)Nc2ccccc2)cn1)=N/O | -6.9%
Cn1c(=O)oc2cc(S(=O)(=O)NCCC(=O)NCCc3ccccc3)ccc21 | 0.1%
Clc1ccc(OCc2nc(-c3ccccn3)no2)c(Br)c1 | 13.1%
N#C/C(=C\c1ccc(O)c(O)c1)C(=O)NCCCc1ccccc1 | 54.7% (active)
Cc1ccc(SC/C(O)=C(\C#N)c2nc3ccccc3s2)cc1 | 79.7% (active)
C=CCn1c(=O)c(C(=O)Nc2nnc(C)s2)c(O)c2ccccc21 | 9.1%
O=C(NCCCN1CCCCCC1)c1ccc(CS(=O)(=O)Cc2ccccc2F)o1 | -3%
CN(CCc1ccccn1)C(=O)CCNC(=O)Cn1cnc2ccccc2c1=O | -9.4%
O=C(CSc1nc2cc(Cl)ccc2s1)NC(=O)NCc1ccco1 | -8.3%
Cc1ccccc1-c1noc(-c2ccc(O)cc2)n1 | 29.6%
Cc1cc2cc(CN(Cc3ccc4c(c3)OCO4)Cc3nnnn3C3CCCC3)c(=O)[nH]c2cc1C | 2.4%
Cc1cc(OCc2nn[nH]n2)c2c(C)c(Cc3ccccc3)c(=O)oc2c1 | 13.7%
CCn1c(=N)c(C(=O)NCc2cccnc2)cc2c(=O)n3cccc(C)c3nc21 | 1.8%
Cc1cc(C)nc(SCc2ccc3nonc3c2)n1 | -23.2%
Cc1c(-c2ccccc2)c(P(=O)(N2CCOCC2)N2CCOCC2)c2ccccn12 | -4.4%
C=CCn1c(O)c(C2=c3ccccc3=NC2=O)s/c1=N/c1nccs1 | -2.3%

SMILES | cytotoxicity
CN1CCN(c2nc(-c3ccccc3)nc3c2oc2ccccc23)CC1 | 24.2%
Cc1ccc2nc3sc(C(=O)N4CCOCC4)c(N)c3cc2c1 | 5.9%
CC(C)N1CC=C2C(C#N)=C(N)C(C#N)(C#N)C(c3ccccc3)C2C1 (stereo not drawn) | 27.9%
COc1ccc(Nc2cc(C)nc(-n3nc(C)cc3C)n2)cc1 | 79.2% (active)
COc1ccc(N2CCN(C(=O)CN3C(=O)C4CC=CCC4C3=O)CC2)cc1 (stereo not drawn) | 0.2%
Cc1cc(-c2[nH]nc3c2C(c2ccsc2)C(C#N)=C(N)O3)c(C)s1 (stereo not drawn) | -9.2%
O=C(COc1cccc2cccnc12)Nc1nccs1 | 8.2%
COc1cc(C2C(C#N)=C(C)NC3=C2C(=O)c2ccccc23)cc(OC)c1OC (stereo not drawn) | 80.3% (active)
C=CCOC(=O)C1=C(C)Nc2nnnn2C1c1cccc(OC)c1OC (stereo not drawn) | 1.2%
CCOC(=O)CSc1nc(N)c(C#N)c(-c2ccc(OC)cc2)c1C#N | -14.8%
O=C(NCc1ccco1)c1cnc2n(c1=O)CCS2 | 8.6%
CC(=O)Nc1cccc(NC(=O)CSc2ncc(-c3ccc(Cl)cc3)n2Cc2ccco2)c1 | 83.5% (active)
C=COC(=O)CSc1nc(-c2cccs2)ccc1C#N | 40.6%
Cc1cc(N2CCN(c3cccc(C(F)(F)F)c3)CC2)n2ncnc2n1 | -14.7%
Cc1ccc(Nc2nc(N)nc(CN3CCN(Cc4ccc5c(c4)OCO5)CC3)n2)c(C)c1 | -5.2%
CCO/C=N/c1c(C#N)c(CC#N)nn1-c1ccccc1 | -4.3%
Cn1c(SCC(=O)N2CCN(c3ccccc3)CC2)nnc1-c1cc2ccccc2o1 | 10.4%
O=C(Nc1ccc(S(=O)(=O)N2CCCCC2)cc1)c1ccncc1 | -7.1%
CCN(CC)c1ccc(NC(=O)c2cc3ccccc3o2)c(C)c1 | -6%
COc1ccc(C(=O)n2c(-c3ccco3)nc3ccccc32)cc1 | 58.3% (active)
CCOC(=O)C1CCCN(C(=O)c2cc3c(C)nc4ccccc4c3o2)C1 (stereo not drawn) | -14.6%
